# Test results reported in PubChem BioAssay (NCI).
# Compounds without any hit were thinned out: in the full panel of roughly 83,000, 20% have a hit.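 96-well plates, one dose, 48 hours. Percent growth reported; active if below 10.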 Activity calls are given as the source filed them.
# Tested on: T-47D breast
# Assay: NCI-60 one-dose screen, 48 h (100 = growth as untreated, 0 = no growth, -100 = all killed)
# Settings: 10 µM
row,SMILES,growth
1,CN1CCN(c2ccc(Nc3nc(NCCCNC(=O)c4ccccc4)c4sccc4n3)cc2)CC1,54.3% (inactive)
2,C=C1CC[C@H](C(=C)C)[C@H]2C=C(C)C(=O)C3=C(C(=O)[C@@](C)(O)C3)[C@H]12,-59.3% (active)
3,COc1ccc(N(C)c2cc(C#N)nc3ccccc23)cc1N,20.8% (inactive)
4,COc1ccc(C(C)=C(c2ccc(OCCCN(C)C)cc2)c2ccc(OCCCN(C)C)cc2)cc1,-76.2% (active)
5,CC1(c2ccccc2)NC(=O)N(CC(=O)Nc2ccc(C(=O)/C=C/c3ccc(Cl)cc3)cc2)C1=O (stereo unspecified),10.4% (inactive)
6,NC(=Nc1ccc(OCCCCCCCCn2ccnn2)cc1)c1ccccc1,40% (inactive)
7,COC[C@@H](CC(C)C)N=C1N/C(=C\c2ccc3ncsc3c2)C(=O)N1C,-7.71% (active)
8,O=C(CSc1ccc(-c2ccc(Cl)cc2)nn1)Nc1ccc(Cl)c(C(F)(F)F)c1,58.3% (inactive)
9,Cc1ccc(NC(=O)NCn2c(=O)[nH]c3ccccc3c2=O)cc1,79.6% (inactive)
10,Cc1cc(C)cc(Oc2cccc(-c3c(C)nnn3C3CCN(CCN(C)C)CC3)n2)c1,24.8% (inactive)
11,CC(=O)NCC1=C(C)C=C2C(=O)[C@](C)(O)C3(CC3)C(C)=C21,-11.8% (active)
12,O=C(Nc1ccc(OCC(=O)c2ccccc2)cc1)Nc1ccc(Cl)c(C(F)(F)F)c1,3.26% (active)
13,CCOC(=O)c1c(CSc2ccccc2)n(C)c2cc(CN(C)C)c(O)c(CN(C)C)c12,50.2% (inactive)
14,Cc1ccc(-c2cc(-c3cc4ccccc4nc3Cl)[nH]c(=O)n2)cc1,3.13% (active)
15,COc1ccc([C@H]2C(C(=O)c3ccc(Cl)cc3)C3(N[C@@H]2c2ccccc2)C(=O)Nc2ccc(Br)cc23)cc1 (stereo partly specified),21.2% (inactive)
16,O=C(CS(=O)(=O)c1oc(-c2ccc(Cl)cc2)nc1S(=O)(=O)c1ccc(Cl)cc1)N1CCOCC1,-50.2% (active)
17,COc1ccc(C=CC(=O)c2ccc(-n3c(C)nc4c(cnn4-c4ccccc4)c3=O)cc2)cc1,34.7% (inactive)
18,O=C1Nc2ccc(Cl)cc2/C1=C/c1cccc(OCc2ccccc2)c1,12.5% (inactive)
19,CN(C)c1ccc(/C=C/C(=O)c2ccc(NC(=O)CN3C(=O)NC(C)(c4ccccc4)C3=O)cc2)cc1 (stereo unspecified),22.1% (inactive)
20,COc1cccc(C(N)=Nc2ccc(OCCCCCCn3cncn3)cc2)c1,46.1% (inactive)
21,CN1CCN(Cc2ccc(C(=O)Nc3cccc(Nc4ccc5cc(O)ccc5n4)c3)cc2C(F)(F)F)CC1,-11.7% (active)
22,Nc1nnc(-c2c[nH]c3ccc(F)cc23)c(-c2c[nH]c3ncccc23)n1,31.7% (inactive)
23,C/C(=C\CC/C=C(\C)CC/C=C(\C)CC[C@@H](O)C(C)(C)O)CC/C=C(\C)CC[C@@H](O)C(C)(C)O,6.38% (active)
24,Cc1ccc(-c2ccc(SCC(=O)Nc3ccc(Cl)c(C(F)(F)F)c3)nn2)cc1,26.2% (inactive)
25,CN1CCN(c2ccc(Nc3nc(NCCCNC(=O)c4ccc(F)cc4)c4sccc4n3)cc2)CC1,51.5% (inactive)
26,C#Cc1ccc(S(=O)(=O)Nc2cccc(-c3csc(NC(C)=O)n3)c2)cc1,42.8% (inactive)
